Laboratory results from PubChem BioAssay (NCI).
About 79,000 compounds went through this panel and 15% of them were active in at least one assay; those are over-represented in the sample as a whole. The source made the active and inactive calls. No stated cut-off is given here; in the data, active means growth inhibition above about 70%; inactive means the rest.

Assay: NCI Yeast Anticancer Drug Screen. Data for the bub3 strain (AID 167)
Details: S. cerevisiae bub3 mutant strain, at 5.0 µM (retest, dose inferred, filed as 0.5), active compounds read high
Procedure, shortened: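 Compounds were applied to a genetically altered yeast strain carrying a cell-cycle control defect. Growth inhibition was scored against vehicle-treated controls.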
For `CC12CCC(=O)C=C1CCC1C2CCC2(C)C(O[Si](C)(C)OC3CCC4C5CCC6=CC(=O)CCC6(C)C5CCC34C)CCC12` (stereo not given), the growth inhibition was -1% (inactive).
For `CC1=C[C@H]2O[C@H]3C[C@H]4OC(=O)/C=C\C=C\C(=O)OCC[C@@H](C)[C@H](O)C(=O)OC[C@@]2(CC1)[C@@]4(C)[C@]31CO1`, the growth inhibition was 100% (active).
With `CCCCCCCC[As](C)(=O)O` the growth inhibition was -75% (inactive).
For `OC1C2[C@@H](O)CCCN2C[C@@H](O)[C@H]1O` (stereo not given in full), the growth inhibition was 6% (inactive).
With `COC1(O[C@H]2CC[C@H]3[C@@H]4CCC5=CC(=O)CC[C@]5(C)[C@H]4CC[C@]23C)CCCCC1` the growth inhibition was 1% (inactive).
For `O=[N+]([O-])c1ccc(CS(=O)(=O)C(Cl)(Cl)Cl)o1`, the growth inhibition was 8% (inactive).
In the case of `CC([CH2][Hg][Cl])c1ccccc1` (stereo not given), the growth inhibition is reported as 99% (active).
With `CC(C)CC[CH2][Pb]([CH2]CCC(C)C)([CH2]CCC(C)C)[O]C(=O)C(Cl)(Cl)Cl` the growth inhibition was 2% (inactive).
For `COC1OC(OC)[CH]([Hg][Cl])C1OC` (stereo not given), the growth inhibition was 100% (active).
In the case of `S=C=[N][Sn]([N]=C=S)([c]1ccccc1)[c]1ccccc1.c1ccc2nc(-c3ccc4ccccc4n3)ccc2c1`, the growth inhibition is reported as 85% (active).
In the case of `CSCCC([NH-])C(=O)O.CSCCC([NH-])C(=O)O.[Zn+2]` (stereo not given), the growth inhibition is reported as 4% (inactive).
With `C[PH+](C)C.C[PH+](C)C.[Au]` the growth inhibition was 27% (inactive).
In the case of `O=C(O)C(Br)C(Br)C(=O)O.[Ag]` (stereo not given), the growth inhibition is reported as 99% (active).
With `CCC1CN1P(=O)(Oc1ccccc1)N1CC1CC` (stereo not given) the growth inhibition was 7% (inactive).
In the case of `CCCCCc1cc(O)c(CCCC)c(O)c1`, the growth inhibition is reported as -56% (inactive).
For `N#CC(Cl)(Cl)CCl`, the growth inhibition was 6% (inactive).
With `O=C(Cc1c2ccccc2cc2c1ccc1ccccc12)N(CCCl)CCCl` the growth inhibition was 17% (inactive).
With `CC[C@@]1(O)C(=O)OCc2c1cc1n(c2=O)Cc2cc3c(OC)cccc3nc2-1` the growth inhibition was 48% (inactive).
With `CCOC(=O)NP(=O)(NNc1ccccc1)NNc1ccccc1` the growth inhibition was 93% (active).
With `C=C1C(=O)O[C@@H]2C[C@@H](C)[C@@H]3C=CC(=O)[C@@]3(C)[C@@H](O)[C@H]12` the growth inhibition was -18% (inactive).
In the case of `O=C(O)C(F)(F)F.[Ag]`, the growth inhibition is reported as 99% (active).
With `O=C(CBr)Nc1ccccc1` the growth inhibition was 74% (active).
With `C1=C[N-]c2c3c(ccc2=C1)=CC=C[N-]3.C1=C[N-]c2c3c(ccc2=C1)=CC=C[N-]3.F[P-](F)(F)(F)(F)F.[Cu+2]` the growth inhibition was 48% (inactive).
For `O=[N+]([O-])/C=C/c1ccccc1Cl`, the growth inhibition was 98% (active).
For `CCOP(=S)(OCC)SSSP(=S)(OCC)OCC`, the growth inhibition was 2% (inactive).
In the case of `CCOC(=O)c1ccc(N=Cc2ccc(N(CCCl)CCCl)cc2C)cc1`, the growth inhibition is reported as -6% (inactive).
For `COc1ccc2c(c1)CCC(N1CCCC(=O)C1)C2` (stereo not given), the growth inhibition was 4% (inactive).
In the case of `CCCCCCC(=O)[O][Hg][c]1ccccc1`, the growth inhibition is reported as 99% (active).
In the case of `CCC[CH2][Sn]1([CH2]CCC)[O]C(=O)c2cccnc2[S]1`, the growth inhibition is reported as 44% (inactive).
With `C[AsH](C)CC[AsH](C)C.C[AsH](C)CC[AsH](C)C.C[AsH](C)CC[AsH](C)C.[Ni]` the growth inhibition was 68% (inactive).
In the case of `O=c1[nH]c2ccccc2n1C1CCN(CCCC(c2ccc(F)cc2)c2ccc(F)cc2)CC1`, the growth inhibition is reported as -2% (inactive).
With `O=[C-]c1ccccc1[C-]=O.[Pd+2].c1ccc([PH+](c2ccccc2)c2ccccc2)cc1.c1ccc([PH+](c2ccccc2)c2ccccc2)cc1` the growth inhibition was 4% (inactive).
In the case of `c1ccc(C(c2ccccc2)c2cccnc2)cc1`, the growth inhibition is reported as 52% (inactive).
With `C#CC[As+](c1ccccc1)(c1ccccc1)c1ccccc1` the growth inhibition was 34% (inactive).
With `CC[CH2][Pb]([CH2]CC)([CH2]CC)[O]C(C)=O` the growth inhibition was 99% (active).
In the case of `CC[PH+](CC)CC.[Cl][Au]`, the growth inhibition is reported as 99% (active).
For `CN(C)[PH+](N(C)C)N(C)C.CN(C)[PH+](N(C)C)N(C)C.[C-]#[O+].[C-]#[O+].[C-]#[O+].[C-]#[O+].[C-]#[O+].[C-]#[O+].[Co].[Co].[Hg]`, the growth inhibition was 2% (inactive).
With `CC1=C(N2CC2)C(=O)c2nc3n(c2C1=O)CCC3OC(=O)CCl` (stereo not given) the growth inhibition was 24% (inactive).
With `[N-]=[N+]=Nc1c([N+](=O)[O-])c(=O)n2c3c(cccc13)CCC2` the growth inhibition was 37% (inactive).
For `CCC[CH2][Sn]1([CH2]CCC)[O]CC(CN2CCCCC2)[O]1` (stereo not given), the growth inhibition was 34% (inactive).

Same assay, conditions: S. cerevisiae bub3 mutant strain, at 50.0 µM (retest, dose inferred, filed as 5.0), active compounds read high
For `CC12CCC(=O)C=C1CCC1C2CCC2(C)C(O[Si](C)(C)OC3CCC4C5CCC6=CC(=O)CCC6(C)C5CCC34C)CCC12` (stereo not given), the growth inhibition was 0% (inactive).
In the case of `CC1=C[C@H]2O[C@H]3C[C@H]4OC(=O)/C=C\C=C\C(=O)OCC[C@@H](C)[C@H](O)C(=O)OC[C@@]2(CC1)[C@@]4(C)[C@]31CO1`, the growth inhibition is reported as 98% (active).
With `CCCCCCCC[As](C)(=O)O` the growth inhibition was -71% (inactive).
In the case of `OC1C2[C@@H](O)CCCN2C[C@@H](O)[C@H]1O` (stereo not given in full), the growth inhibition is reported as 8% (inactive).
In the case of `COC1(O[C@H]2CC[C@H]3[C@@H]4CCC5=CC(=O)CC[C@]5(C)[C@H]4CC[C@]23C)CCCCC1`, the growth inhibition is reported as -4% (inactive).
In the case of `O=[N+]([O-])c1ccc(CS(=O)(=O)C(Cl)(Cl)Cl)o1`, the growth inhibition is reported as 98% (active).
In the case of `CC([CH2][Hg][Cl])c1ccccc1` (stereo not given), the growth inhibition is reported as 99% (active).
For `CC(C)CC[CH2][Pb]([CH2]CCC(C)C)([CH2]CCC(C)C)[O]C(=O)C(Cl)(Cl)Cl`, the growth inhibition was 98% (active).
With `COC1OC(OC)[CH]([Hg][Cl])C1OC` (stereo not given) the growth inhibition was 99% (active).
With `S=C=[N][Sn]([N]=C=S)([c]1ccccc1)[c]1ccccc1.c1ccc2nc(-c3ccc4ccccc4n3)ccc2c1` the growth inhibition was 99% (active).
For `CSCCC([NH-])C(=O)O.CSCCC([NH-])C(=O)O.[Zn+2]` (stereo not given), the growth inhibition was 6% (inactive).
In the case of `C[PH+](C)C.C[PH+](C)C.[Au]`, the growth inhibition is reported as 57% (inactive).
With `O=C(O)C(Br)C(Br)C(=O)O.[Ag]` (stereo not given) the growth inhibition was 99% (active).
In the case of `CCC1CN1P(=O)(Oc1ccccc1)N1CC1CC` (stereo not given), the growth inhibition is reported as 52% (inactive).
For `CCCCCc1cc(O)c(CCCC)c(O)c1`, the growth inhibition was 83% (active).
In the case of `N#CC(Cl)(Cl)CCl`, the growth inhibition is reported as 99% (active).
In the case of `O=C(Cc1c2ccccc2cc2c1ccc1ccccc12)N(CCCl)CCCl`, the growth inhibition is reported as 97% (active).
With `CC[C@@]1(O)C(=O)OCc2c1cc1n(c2=O)Cc2cc3c(OC)cccc3nc2-1` the growth inhibition was 78% (active).
In the case of `CCOC(=O)NP(=O)(NNc1ccccc1)NNc1ccccc1`, the growth inhibition is reported as 98% (active).
With `C=C1C(=O)O[C@@H]2C[C@@H](C)[C@@H]3C=CC(=O)[C@@]3(C)[C@@H](O)[C@H]12` the growth inhibition was 3% (inactive).
In the case of `O=C(O)C(F)(F)F.[Ag]`, the growth inhibition is reported as 98% (active).
For `O=C(CBr)Nc1ccccc1`, the growth inhibition was 99% (active).
With `C1=C[N-]c2c3c(ccc2=C1)=CC=C[N-]3.C1=C[N-]c2c3c(ccc2=C1)=CC=C[N-]3.F[P-](F)(F)(F)(F)F.[Cu+2]` the growth inhibition was 99% (active).
In the case of `O=[N+]([O-])/C=C/c1ccccc1Cl`, the growth inhibition is reported as 99% (active).
With `CCOP(=S)(OCC)SSSP(=S)(OCC)OCC` the growth inhibition was 84% (active).
For `CCOC(=O)c1ccc(N=Cc2ccc(N(CCCl)CCCl)cc2C)cc1`, the growth inhibition was 2% (inactive).
For `COc1ccc2c(c1)CCC(N1CCCC(=O)C1)C2` (stereo not given), the growth inhibition was 31% (inactive).
For `CCCCCCC(=O)[O][Hg][c]1ccccc1`, the growth inhibition was 99% (active).
In the case of `CCC[CH2][Sn]1([CH2]CCC)[O]C(=O)c2cccnc2[S]1`, the growth inhibition is reported as 97% (active).
For `C[AsH](C)CC[AsH](C)C.C[AsH](C)CC[AsH](C)C.C[AsH](C)CC[AsH](C)C.[Ni]`, the growth inhibition was 99% (active).
In the case of `O=c1[nH]c2ccccc2n1C1CCN(CCCC(c2ccc(F)cc2)c2ccc(F)cc2)CC1`, the growth inhibition is reported as 10% (inactive).
For `O=[C-]c1ccccc1[C-]=O.[Pd+2].c1ccc([PH+](c2ccccc2)c2ccccc2)cc1.c1ccc([PH+](c2ccccc2)c2ccccc2)cc1`, the growth inhibition was 97% (active).
With `c1ccc(C(c2ccccc2)c2cccnc2)cc1` the growth inhibition was 98% (active).
With `C#CC[As+](c1ccccc1)(c1ccccc1)c1ccccc1` the growth inhibition was 99% (active).
With `CC[CH2][Pb]([CH2]CC)([CH2]CC)[O]C(C)=O` the growth inhibition was 100% (active).
In the case of `CC[PH+](CC)CC.[Cl][Au]`, the growth inhibition is reported as 99% (active).
In the case of `CN(C)[PH+](N(C)C)N(C)C.CN(C)[PH+](N(C)C)N(C)C.[C-]#[O+].[C-]#[O+].[C-]#[O+].[C-]#[O+].[C-]#[O+].[C-]#[O+].[Co].[Co].[Hg]`, the growth inhibition is reported as 13% (inactive).
For `CC1=C(N2CC2)C(=O)c2nc3n(c2C1=O)CCC3OC(=O)CCl` (stereo not given), the growth inhibition was 19% (inactive).
With `[N-]=[N+]=Nc1c([N+](=O)[O-])c(=O)n2c3c(cccc13)CCC2` the growth inhibition was 99% (active).
For `CCC[CH2][Sn]1([CH2]CCC)[O]CC(CN2CCCCC2)[O]1` (stereo not given), the growth inhibition was 96% (active).
